Rows were chosen to be rich in hits. Some 6.5% of all compounds tested hit in one or more screens of this group.
Vaccinia Venus: qHTS for Stage-Specific Inhibitors of Vaccinia Orthopoxvirus: Venus Reporter Primary qHTS; Vaccinia virus Venus reporter expression, fluorescence; Potency, µM (top dose mostly 36.5 µM), without a hit: at the highest dose activity change, negative = inhibition, actives largely listed as inhibitors; actives 0.46% (n = 330,000); AID 720580, 2013; calls by dose curve; tested in A549 cells; note: potency is the fitted concentration of half-maximal effect; nearly all actives have a fitted effect of over 30% in size
Lassa entry inh: qHTS for Inhibitors of binding or entry into cells for Lassa Virus | Lassa virus pseudotype entry inhibition, cell reporter | Potency, µM (titrated, usually from 37.9 µM), inactives show at the top dose activity change, negative = inhibition, most hits filed as inhibitors | actives 1.2% (n = 300,000) | AID 540256, 2011; calls by dose curve; tested in HEK293 cells; note: potency is the fitted concentration of half-maximal effect; nearly all actives have a fitted effect of over 50% in size
MARV entry inh: qHTS for inhibitors of binding or entry into cells for Marburg Virus | Marburg virus pseudotyped entry inhibition, cell reporter | actives 1.8% (n = 300,000) | Potency, µM (series often up to 37.8 µM), inactives show at the top dose activity change, negative = inhibition, actives largely listed as inhibitors; calls by dose curve; tested in HEK293 cells; note: potency is the fitted concentration of half-maximal effect
HCMV antiviral: qHTS Assay for inhibitors of the human cytomegalovirus (HCMV); HFF cells, HCMV-luciferase reporter, 72 h; active compounds read low; activity change, negative = inhibition, % at 57.5 µM; actives 4.5% (n = 410,000); in the data active = activity change below about -60%; inconclusive = no clear call, values can overlap the other calls; inactive = above about -39%
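Luciferase read-out from HCMV-luciferase-infected HFFs (MOI 1 PFU/cell) 72 h post infection at 37C; compounds added after 16 h cell attachment; activity normalized between buffer-only basal and Salinomycin (10uM) inhibitor controls.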
VACV mCherry inh: qHTS for Stage-Specific Inhibitors of Vaccinia Orthopoxvirus: mCherry Reporter Primary qHTS | Vaccinia virus mCherry reporter infection, fluorescence | Potency, µM (titrated, usually from 36.5 µM), for the others: top-dose activity change, negative = inhibition, most hits filed as inhibitors | actives 0.63% (n = 310,000) | AID 720579, 2013; calls by dose curve; tested in A549 cells; note: potency is the fitted concentration of half-maximal effect; nearly all actives have a fitted effect of over 35% in size
FMDV inh: High Throughput Screening for Foot and Mouth Disease Virus Antivirals. FMDV antiviral cell-based qHTS. Potency, µM (top dose mostly 57.9 µM), without a hit: top-dose activity change, negative = inhibition, actives largely listed as inhibitors. actives 1.2% (n = 410,000). AID 1159524, 2015; calls by dose curve; tested in HEK293T cells; note: read-out not given here; potency is the fitted concentration of half-maximal effect; nearly all actives have a fitted effect of over 45% in size
* marks the source's active call; other numbers are inactive results; i = inactive; ? = inconclusive; . = not tested or not shown; ! = not confirmed by another sample; [ ] = another dose, or the depositor's remark. % is set by controls: 0 for no effect and ±100 for the full control effect.

SMILES	Vaccinia Venus	Lassa entry inh	MARV entry inh	HCMV antiviral	VACV mCherry inh	FMDV inh
COc1ccc2c(c[n+](C)c3c4cc5c(cc4ccc23)OCO5)c1OC	?	4.1µM*	7.3µM*	.	?	10µM*
CCOC(=O)C1CCCN(C(=O)c2cc(Nc3ccc(OC)cc3OC)nc3ccccc23)C1 (configuration not stated)	.	?	-17%	125	.	-15%
CCc1ccc(S(=O)(=O)Nc2ccc(O)c3c(=O)cc(-c4ccccc4Cl)oc23)cc1	-30%	.	.	-34	-9%	36%
COc1ccc(S(=O)(=O)N2CCN(C(=O)c3cc(-c4ccc(Br)cc4)n[nH]3)CC2)cc1OC	?	10µM*	?	-72*!	-20%	?
CCCN1CNc2c(c(=O)[nH]c(=S)n2CCc2cccc(Cl)c2)C1	-6%	.	.	.	-10%	.
Cc1nn(Cc2c(F)c(F)c(F)c(F)c2F)c(C)c1NC(=O)c1cccc(COc2ccc(Cl)cc2)c1	-27%	2%	?	64	-11%	-7%
CCOC(=O)c1ccc(NC(=O)CNNC(=O)COc2ccccc2C)cc1	.	.	.	-2	.	-8%
CCN1CCN(C(=O)c2cc(COc3ccc4ncccc4c3)on2)CC1	-18%	.	-19%[46.1 µM]	-82*	i	?
c1ccc(-c2nc3ccccc3[nH]2)cc1	-15%	.	.	73	-15%	34%
Cc1ccc(CNC(=S)Nc2ccc(C)c([N+](=O)[O-])c2)cc1	-9%	20%	28%	4	i	-24%
O=C(Nc1cccc(S(=O)(=O)NC2=NCCCCC2)c1)c1ccc(Cl)cc1	-24%	?	?	-68*	-15%	?
CC(=O)N1CCN(Cc2ccc(Cl)nc2)CC1	-10%	-2%[46.1 µM]	11%[46.1 µM]	-78*	i	-8%
O=C1OCCC1Sc1nnc2c(n1)[nH]c1ccccc12 (configuration not stated)	-11%	.	.	.	-3%	.
N#CC(C(=O)C1CCCCC1)c1nc2ccccc2[nH]1 (configuration not stated)	-28%	-20%	1%	-99*	-28%	.
COc1ccc(COC(=O)N/N=C2\C[C@@H](O)[C@@H](O)[C@@H]3[C@@H]4C(=O)N(Cc5ccc6c(c5)OCO6)C(=O)[C@@H]4CC[C@@H]23)cc1	.	.	4%[14.2 µM]	.	.	.
COc1ccc(NC(=O)Nc2cn(CC(C)C)c(=O)c3ccccc23)c(OC)c1	-5%	14%[46.1 µM]	.	-104*	-3%	0%
CCOC(=O)C1(Cc2ccccc2C(F)(F)F)CCN(CC(O)CO)CC1 (configuration not stated)	-15%	-11%	?	-30	i	-18%
Brc1ccc2[nH]c3nc(SCCN4CCOCC4)nnc3c2c1	-15%	0.5µM*	?	4	-4%	?
COc1cc(Nc2nc3c(S(=O)(=O)c4ccccc4)nnn3c3ccc(Cl)cc23)cc(OC)c1	-9%	.	14%[46.1 µM]	-11	-9%	-1%
COc1ccc(C(=O)Nc2cccc(/C=C/c3nc4ccccc4c(=O)[nH]3)c2)cc1	.	.	.	-84*	.	?
COc1ccc(C(=O)NCc2c(C)nn(Cc3ccccc3)c2C)cc1S(=O)(=O)N1CCOCC1	.	.	.	-101*	.	-14%
CCOC(=O)C1(Cc2ccccc2C(F)(F)F)CCN(C2CCN(C(C)C)CC2)CC1	.	?	7.3µM*	-69*	.	-9%
CCC[C@H]1[C@H](N(C)Cc2cccs2)CC[C@@]23CCCN2C(=O)CCC[C@@H]13	.	.	.	-5	.	.
CCCC(c1nnnn1Cc1ccc(F)cc1)N1CCN(C2CCCCC2)CC1 (configuration not stated)	-2%	-6%	8.9µM*	-12	.	-22%
COc1ccc(OCC(=O)N2CCN(c3cccc(Cl)c3)CC2)cc1	-9%	-9%	?	-24	-23%	0%
SMILES	Vaccinia Venus	Lassa entry inh	MARV entry inh	HCMV antiviral	VACV mCherry inh	FMDV inh
Cc1ccc(NC(=O)c2ccc(S(=O)(=O)N3CCC(C)CC3)cc2)nc1	-21%	-26%	-24%	-64*	?	-15%
O=[N+]([O-])c1ccc(C[n+]2ccccc2)cc1	-17%	.	.	-5	-3%	14%
CCOc1cc2c3c(c1)C(C)CC(C)(C)N3C(=O)C2=O (configuration not stated)	-2%	-19%[14.3 µM]	?	-36	i	16%
CCOc1ccc(NC(=O)C2CCN(S(=O)(=O)c3ccc4c(c3)CC(C)N4C(C)=O)CC2)cc1 (configuration not stated)	-8%	-25%[46.1 µM]	-15%[46.1 µM]	?	-15%	?
COc1ccccc1CNc1cc(-c2ccccc2)nc2nncn12	-8%	-5%[46.1 µM]	?	-87*	-20%	-16%
COc1cccc(/C=C/C(=O)OCC(=O)Nc2ccc3c(c2)OCO3)c1	-15%	.	.	-97*	-17%	-10%
CCN(CC)CC(O)CN1CCCCc2nc(C)c(C)cc21 (configuration not stated)	.	.	-8%[14.2 µM]	.	.	.
O=C(O)c1nn(CCOc2cccc(Cl)c2)c(=O)c2ccccc12	-14%	2%[46.1 µM]	4%[46.1 µM]	81	-3%	-10%
CCOC(=O)C1(Cc2ccccc2)CCN(Cc2cccc(OC)c2O)CC1	-12%	.	?	-5	-20%	?
Cn1c(NCc2c(O)ccc3ccccc23)nc2ccccc21	.	11%	21µM*	47	.	?
O=C1N/C(=N\N=C\c2ccccn2)SC1Cc1cccc(SC(F)F)c1 (configuration not stated)	-10%	?	?	-99*	-12%	-17%
Cc1ccsc1C(=O)NNC(=O)c1csc(N2CCOCC2)n1	-6%	0%	16%	-5	-10%	-11%
NCc1ccccc1Sc1ccccc1CO	.	.	.	-18	.	.
Cc1ccc(C(=O)Nc2ccc(F)cc2)cc1S(=O)(=O)N1CCCCCC1	-24%	?	.	-101*	-29%	-26%
Cc1ccc(C)c(N2CCN(CCCNC(=O)c3cnn(-c4cccc(Cl)c4)c3C3CCN(C(=O)OC(C)(C)C)CC3)CC2)c1	?	13µM*	.	-4	?	-10%
Cc1ccc(Cn2c(SCC(=O)NCc3ccccc3Cl)nc3ccsc3c2=O)cc1	-18%	20%[46.1 µM]	.	-35	-17%	-14%
O=C1c2ccccc2/C(=C\c2ccc(O[C@@H]3CCCCO3)cc2)N1c1ccccc1	.	.	.	-32	.	.
C=C(C)C(O)/C=C/c1ccc(Br)cc1 (configuration not stated)	.	.	12%[14.2 µM]	.	.	.
Nc1cccc2c1Cc1cc([N+](=O)[O-])ccc1-2	10%	25%	4%	-101*	-8%	55%

Assay outcomes deposited in PubChem BioAssay by National Center for Advancing Translational Sciences (NCATS).
